# The list is not random: actives were taken first. Their share in the collection is about 2.7%.
# TrxR1 substrate = substrates of rat thioredoxin reductase 1 | hit rate 0.01% among 390,000 | purified TrxR1 substrate turnover, NADPH consumption readout | O89049 | Potency, µM (doses to about 114 µM), inactives show at the top dose activity change, negative = substrate turnover; note: % is set by controls: 0 for no effect and ±100 for the full control effect; nearly all actives have a fitted effect of over 50% in size
# Target sequence (O89049 whole entry, looked up): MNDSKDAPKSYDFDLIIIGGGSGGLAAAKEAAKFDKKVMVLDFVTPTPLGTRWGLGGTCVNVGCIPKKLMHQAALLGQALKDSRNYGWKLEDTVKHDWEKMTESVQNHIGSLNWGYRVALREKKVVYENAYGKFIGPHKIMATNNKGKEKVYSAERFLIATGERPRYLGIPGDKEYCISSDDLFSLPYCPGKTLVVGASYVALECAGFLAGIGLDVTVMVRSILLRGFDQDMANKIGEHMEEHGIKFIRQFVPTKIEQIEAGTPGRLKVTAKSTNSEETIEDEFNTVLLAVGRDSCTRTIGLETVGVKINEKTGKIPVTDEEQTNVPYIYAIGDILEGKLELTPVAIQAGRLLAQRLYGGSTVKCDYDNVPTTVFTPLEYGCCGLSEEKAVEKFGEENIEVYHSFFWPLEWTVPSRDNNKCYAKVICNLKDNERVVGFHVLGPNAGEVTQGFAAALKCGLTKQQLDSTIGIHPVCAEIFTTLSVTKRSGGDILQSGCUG
#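 Rat TrxR1, dispensed at 90 nM, was prereduced with 400 uM NADPH (final) for 5 min at ~22 deg C, then incubated with compound 15 min before 400 uM selenite. A first-read NADPH fluorescence drop versus no-compound background flagged substrates.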
# TrxR1 inh = inhibitors of rat thioredoxin reductase 1. hit rate 1% among 390,000. Potency, µM (highest dose often 114 µM), inactives show at the top dose activity change, negative = inhibition, hits mostly inhibitors. recombinant rTrxR1, NADPH fluorescence consumption, selenite substrate; note: % is set by controls: 0 for no effect and ±100 for the full control effect; nearly all actives have a fitted effect of over 65% in size
#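 Rat TrxR1 (90 nM in the dispensed reagent) was pre-reduced with 400 uM NADPH for 5 min at room temperature, then incubated with compound for 15 min. After 400 uM selenite was added, NADPH fluorescence (Ex 340/Em 450 nm) was followed for 8 min.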
# HEK293 tox = cytotoxicity in counter-screen for GLP-1R inverse agonists | hit rate 0.13% among 410,000 | HEK293 cAMP-luciferase reporter cells, luminescence, 24 h | Potency, µM (top dose mostly 38.3 µM), without a hit: at the highest dose activity change, negative = inhibition, hits mostly inhibitors;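 note: loss of luciferase light is scored as toxicity; % is set by controls: 0 for no effect and ±100 for the full control effect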
#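 Seeding density was 200 cells/uL; after overnight-length (12 h) culture, 23 nL compounds went on for 24 h at 37 °C. Readout used a luciferase detection reagent, luminescence taken after 12 min at room temperature.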
# IDH1 R132H inh = human IDH1 R132H inhibition | O75874 | IDH1-R132H enzyme, NADPH consumption, diaphorase/resazurin fluorescence | Potency, µM (top dose mostly 76.6 µM), without a hit: at the top dose activity change, negative = inhibition, actives largely listed as inhibitors | hit rate 0.093% among 390,000 | AID 602179; note: % is set by controls: 0 for no effect and ±100 for the full control effect; nearly all actives have a fitted effect of over 65% in size
#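 IDH1-R132H (0.5 ug/mL) preincubated 30 min with compound, then NADPH (0.016 mM) and alpha-KG (2 mM) added; 80 min at RT, pH 7.5. Remaining NADPH coupled via diaphorase/resazurin to fluorescence (540/590 nm); concentration-response curves normalized to no-enzyme control.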
# GLP-1R agonist = agonists of human GLP-1 receptor. HEK293 GLP-1R CRE-luciferase, luminescence, 4-6 h; cells express a hypersensitive GLP-1R form. Potency, µM (titrated, usually from 45.6 µM), without a hit: top-dose activation, most hits filed as activators. hit rate 0.007% among 380,000; note: % of control where 0% means no effect
# GLP1R inv ag = acts as inverse agonist at human GLP-1 receptor. P43220. HEK293 GLP-1R CRE-luciferase, luminescence, 24 h; GLP-1R form is constitutively active. Potency, µM (titrated, usually from 38.3 µM), for inactives: top-dose activity change, negative = inhibition, usual class: inhibitors. hit rate 1.6% among 410,000. AID 624417; note: % is set by controls: 0 for no effect and ±100 for the full control effect; nearly all actives have a fitted effect of over 55% in size
#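 Using stably transfected HEK293 (constitutively active GLP-1R, cAMP-luciferase reporter), compounds were incubated 24 hr and luciferase measured by luminescence.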
# Active calls of the source: *; ? = inconclusive; . = no result shown; [ ] = remark or other dose. Calls come from the whole dose curve; as a rule, active = well fitted curve in the direction sought with a large enough effect; inconclusive = small, poorly fitted or top-dose-only effect, or another doubt; inactive = no such curve, though single readings can be large; an effect the other way counts as inactive or inconclusive. Potency is the fitted concentration of half-maximal effect.
SMILES,TrxR1 substrate,TrxR1 inh,HEK293 tox,IDH1 R132H inh,GLP-1R agonist,GLP1R inv ag
C[C@]12C=CC(=O)N[C@@H]1CC[C@@H]1C2CC[C@]2(C)C(C(=O)Nc3cc(C(F)(F)F)ccc3C(F)(F)F)CC[C@@H]12 (stereo partly specified),.,.,.,.,2.1%,.
Cc1cc(C)nc(SCc2cc(=O)c(OC(=O)c3ccc(Br)o3)co2)n1,-10.7%,79.4µM*,-2.3%[1.53 µM],2.8%,-12.8%,-6.2%
CSc1nc(SCCO)c2sc3nc(-c4ccco4)c4c(c3c2n1)CC(C)(C)OC4,1.7%,56.2µM*,4.2%,-6.9%,7.1%,4.7%
c1cc(SC2CCCCC2)cc(-c2nc3cnccn3c2NC2CCCCC2)c1,24.5%,26.0%,112.7%,0.9%,-5.2%,?
COc1ccc(C)cc1Nc1n[n+](-c2ccccc2)c(-c2ccc(N(C)C)cc2)s1,-0.4%,8.91µM*,-8.2%,?,3.0%,-11.4%
CC1CCN(C(=O)c2cc3c(ccc4ccccc43)o2)CC1,1.3%,4.0%,24.5%,6.8%,-0.7%,10µM*
C/C=C1\COC(C(=O)NCCN2CCOCC2)(C(F)(F)F)C=C1C=C1CCCCC1 (stereo unspecified),-6.4%,?,.,.,.,.
COc1ccc(-c2ccc(CCC(=O)O)o2)cc1,11.5%[57.1 µM],17.8µM*,-29.5%,-0.4%,2.0%,112.4%
Cc1cccc2[nH]cc(/C=C3/C=Nc4ccccc43)c12,-0.9%,-1.9%,.,.,.,.
CN(C)CCNc1oc(-c2ccccc2Cl)nc1S(=O)(=O)c1ccccc1,-3.8%,16.1%,-9.3%,-3.0%,2.1%,3.16µM*
O=C(CNC(=S)N(Cc1ccccc1)Cc1cccs1)NCc1ccc(F)cc1,-5.3%[57.1 µM],2.3%[57.1 µM],-24.0%,-8.7%,6.8%,2.82µM*
CCOc1ccc(CCNC(=O)c2sc3ncccc3c2-n2c(C)ccc2C)cc1,4.3%[57.1 µM],18.9%[57.1 µM],9.0%,-2.7%,.,?
N#C/C(=C/c1ccco1)C(N)=S,-4.6%,-4.1%,-12.1%,12.3%,2.0%,3.8%
CCOC(=O)c1ccc(CC(=O)c2ccc(O)cc2O)o1,13.2%[57.1 µM],-6.3%[57.1 µM],-21.0%,-14.5%,6.1%,86.5%
CCn1c(C(=O)NCc2ccccc2C)cc2oc3ccccc3c21,54.6%,44.7%,1.0%,.,.,5.01µM*
CN(C)c1ccc(C=NC2CCc3ccccc32)cc1 (stereo unspecified),-14.4%,-11.8%,.,.,.,.
Cc1ccc2c(c1)[C@H]1[C@H](CO2)[C@H](c2ccccc2)[C@]2(C)C(=O)Nc3ccc(Cl)cc3C(=O)N12,-7.8%[57.1 µM],8.2%[57.1 µM],1.0%,6.6%,-1.8%,6.31µM*
CC(=O)Oc1ccccc1/C=C/c1ccc2ccccc2[n+]1C,-13.4%,20µM*,?,-5.4%,-5.9%,-17.8%
O=C(c1cccc2ccccc12)N1CCN(S(=O)(=O)c2ccccc2)CC1,0.6%,14.0%,.,.,.,.
O=C(c1ccccc1)N1c2nc(-c3ccco3)nn2C2(CCCCC2)[C@@H]2CCCC[C@@H]21,6.3%,-17.1%,4.0%,-2.4%,.,7.8%
N#Cc1nc(-c2ccco2)oc1N1CCN(C(c2ccccc2)c2ccccc2)CC1,34.7%,36.8%,-5.0%,-1.0%,3.2%,10µM*
CCN(CC)c1c([N+](=O)[O-])c(=O)n(C)c2ccccc12,4.2%[57.1 µM],24.5%,7.8%,11.7%,10.9%,0.6%
O=C(Cc1cccc(C(F)(F)F)c1)NCC(c1ccco1)N1CCCCC1 (stereo unspecified),5.9%,13.7%[57.1 µM],-2.1%,6.4%,2.5%,?
O=C(Nc1ccccc1)N1CCc2c([nH]c3ccccc23)C1C(F)(F)F (stereo unspecified),-2.2%,9.3%,8.3%,-4.1%,1.8%,2.82µM*
O=C(OCc1ccccc1)N1CCC2CC1c1cc(-c3ccc(F)cc3)ccc12 (stereo unspecified),-3.1%,1.3%,18.0%,-0.9%[38.3 µM],15.9%,?
SMILES,TrxR1 substrate,TrxR1 inh,HEK293 tox,IDH1 R132H inh,GLP-1R agonist,GLP1R inv ag
CCC(Cn1nnc2ccccc2c1=O)NC(=O)Nc1cccc(Cl)c1 (stereo unspecified),4.7%,12.0%,-9.3%,16.1%,.,-19.5%
CCCn1nc([N+](=O)[O-])c(C(C#N)c2nc3ccccc3s2)c(Cl)c1=O (stereo unspecified),0.0%,1.58µM*,?,0.7%,-21.4%,?
CCN(CCCNC(=O)c1cc2cc3cc(C)ccc3nc2s1)c1cccc(C)c1,-7.9%[57.1 µM],6.1%[57.1 µM],-16.2%,0.8%,.,?
O=C(c1ccc(S(=O)(=O)Cc2cc(F)ccc2F)c([N+](=O)[O-])c1)N1CCCCC1,0.1%,4.47µM*,?,1.5%,-32.4%,?
Cn1ncc(S(=O)(=O)Cc2ccccc2)c(Br)c1=O,20.8%[57.1 µM],0.947µM*,.,.,.,.
CC(/C=C1\SC(=S)N(NC(=O)c2ccc(C)cc2)C1=O)=C\c1ccccc1,-18.6%,-32.1%,?,1.7%,4.3%,-7.1%
Clc1ccc(-c2nnc(-c3ccc(Br)cc3)c(N3CCSCC3)n2)cc1,1.8%,7.2%,-2.3%,1.7%,-13.6%,0.0%
NC(=O)c1csc(C2OC(CO)C(O)C2O)n1 (stereo unspecified),.,.,-1.1%,.,-4.6%,?
CCCc1cc(N2CCN(c3cc(Cl)ccc3C)CC2)n2cnnc2n1,-5.8%,-3.8%,-14.3%,0.0%,.,3.6%
CC(C)(C)C(=O)OCOC(=O)C1N2C(=O)CC2S(=O)(=O)C1(C)C (stereo unspecified),.,.,.,.,-5.6%,.
Cc1ccc(-c2nc(CS(=O)(=O)CC(=O)NC3CCCCCC3)c(C)o2)cc1,7.3%,79.4µM*,-4.8%,-0.6%,0.2%,?
Cc1ccc(S(=O)(=O)c2nnn(-c3ccc(F)c(Cl)c3)c2N)cc1,-0.6%[57.1 µM],8.8%[57.1 µM],2.7%,-13.4%,.,-31.8%
C/C(=N\NC(N)=S)c1ccccc1,-12.4%,?,-16.1%,1.5%,9.7%,?
COc1cccc(C(C2=C(O)CC(C)(C)CC2=O)C2C(=O)CC(C)(C)CC2=O)c1 (stereo unspecified),-6.8%,44.7µM*,1.6%[1.53 µM],1.9%,5.5%,2.5%
CCc1cccc(CC)c1NC(=O)C(CC)n1nc(C)n2c(cc3cc(C)ccc32)c1=O (stereo unspecified),15.8%,10.7%,2.2%,20.1%,.,-9.8%
CCOC(=O)c1ccc(NC(=S)N(CCCN2CCCCC2)Cc2ccco2)cc1,5.8%[57.1 µM],-12.3%[57.1 µM],?,-6.4%,?,11.2µM*
N[C@@H](C(=O)N[C@@H]1C(=O)N2C(C(=O)O)=C(CSc3cn[nH]n3)CS[C@H]12)c1ccc(O)cc1,.,.,.,.,0.1%,.
COc1cccc(C(=O)Nc2ccc3nc(SCC(=O)N4CCOCC4)sc3c2)c1,-0.8%,17.5%,-18.0%,16.8%,.,?

# Screening data as filed in PubChem BioAssay.
